Laboratory results as given in article PMC5540273 (PLoS ONE, 2017).

Columns and labels:
Conditions in all cases: concentration: 1 μM,replicates: in singlicate; n = 1
[1] = test system: RPS6KA4(Kin.Dom.1-N-terminal)
[2] = test system: RPS6KA4(Kin.Dom.2-C-terminal)
[3] = test system: RPS6KA5(Kin.Dom.1-N-terminal)
[4] = test system: RPS6KA5(Kin.Dom.2-C-terminal)
[5] = test system: T1, RSK1(Kin.Dom.1-N-terminal)
T1 construct: gene RPS6KA1

[6] = test system: T2, RSK1(Kin.Dom.2-C-terminal)
T2 construct: gene RPS6KA1

[7] = test system: T3, RSK2(Kin.Dom.1-N-terminal)
T3 construct: gene RPS6KA3

[8] = test system: T4, RSK2(Kin.Dom.2-C-terminal)
T4 construct: gene RPS6KA3

[9] = test system: T5, RSK3(Kin.Dom.1-N-terminal)
T5 construct: gene RPS6KA2

[10] = test system: T6, RSK3(Kin.Dom.2-C-terminal)
T6 construct: gene RPS6KA2
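Note: KINOMEscan kinase panel screen.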

SMILES	%Inh [1]	%Inh [2]	%Inh [3]	%Inh [4]	%Inh [5]	%Inh [6]	%Inh [7]	%Inh [8]	%Inh [9]	%Inh [10]
O=C(Nc1cccc(C(F)(F)F)c1)c1cccc(Oc2ccc3nccn3n2)c1	9%	0%	8%	0%	25%	0%	10%	48%	23%	68%
Cc1nnc(-c2ccc3occ(-c4ccc(S(C)=O)cc4)c3n2)o1 (stereo not drawn)	0%	0%	9%	0%	0%	14%	0%	0%	0%	3%
CS(=O)(=O)c1cccc(CNc2nc(Nc3ccc4c(c3)[C@@H]3C[C@@H]4CNC3=O)ncc2C(F)(F)F)c1	33%	0%	0%	46%	66%	7%	84%	0%	85%	13%
CSc1nccc(-c2c(-c3ccc(F)cc3)ncn2CCCN2CCOCC2)n1.Cl [SB-217146]	27%	0%	0%	4%	3%	17%	46%	0%	0%	18%
CN1CCN(CCNc2nc3cc(Oc4ccc(NC(=O)Nc5cc(C(F)(F)F)ccc5F)cc4)ccc3[nH]2)CC1.Cl.Cl [GW768504]	5%	0%	0%	1%	7%	28%	0%	0%	0%	8%
Cn1cc(-c2cccc3c(N)c(C(N)=O)nnc23)cn1	53%	30%	21%	13%	0%	0%	23%	44%	21%	0%
Cc1n[nH]c2cc(Nc3ccnc(Nc4cccc(CN5CCOCC5)c4)n3)ccc12 [GW682569]	0%	0%	0%	21%	3%	28%	22%	20%	0%	0%
CN(c1ccccc1CNc1nc(Nc2ccc3c(c2)CC(=O)N3)ncc1C(F)(F)F)S(C)(=O)=O	89%	46%	71%	14%	86%	0%	89%	0%	91.1%	7%
O=c1[nH]cc(-c2ccc(O)cc2)c2sc(-c3ccncc3)cc12 [GSK1033723]	0%	0%	4%	21%	10%	0%	0%	23%	0%	3%
O=C(Nc1cccc(Oc2ccc3nccn3n2)c1)Nc1cccc(C(F)(F)F)c1	24%	0%	0%	0%	0%	9%	8%	25%	0%	0%
COc1cc2c(Nc3ccc(NC(=O)c4ccccc4)cc3)ncnc2cc1OCCCN1CCOCC1 [GSK301329]	20%	0%	0%	0%	11%	0%	0%	1%	0%	0%
Cc1ccc(CC(=O)N2CCc3cc(-c4cn(C)c5ncnc(N)c45)ccc32)cc1 [GSK2634758]	16%	0%	3%	0%	9%	4%	0%	4%	7%	0%
Cc1cccc2c(-c3ccncc3)c(-c3ccc(F)cc3)nn12.Cl [GW461487]	0%	0%	0%	6%	11%	51%	3%	32%	0%	19%
N#Cc1cccc(C(=O)NC2CCN(c3ccnc(Nc4ccc(F)cc4)n3)C2)c1 (stereo not drawn) [GSK1379708]	0%	0%	0%	0%	15%	0%	0%	0%	0%	0%
CN(c1cccc(CNc2nc(Nc3ccc4c(c3)CC(=O)N4)ncc2C(F)(F)F)c1)S(C)(=O)=O	48%	3%	12%	20%	67%	13%	87%	23%	78%	27%
CC(=O)Nc1ccc(-c2cc3ncnc(SCC(=O)O)c3s2)cc1	6%	47%	0%	15%	0%	25%	0%	0%	14%	19%
CC(C)S(=O)(=O)N1CCN(Cc2ccc3c(c2)nc(NC(=O)c2ccsc2)n3C[C@H](O)c2ccccc2)CC1 [GW635815]	29%	0%	12%	0%	96.1%	0%	91.8%	6%	93.5%	24%

SMILES	%Inh [1]	%Inh [2]	%Inh [3]	%Inh [4]	%Inh [5]	%Inh [6]	%Inh [7]	%Inh [8]	%Inh [9]	%Inh [10]
Cn1ccc2ncnc(Oc3ccc(NC(=O)Nc4cnn(C(C)(C)C)c4)c(Cl)c3)c21	0%	5%	32%	0%	0%	27%	11%	0%	0%	9%
Nc1nccc(-c2ccc3c(N)n[nH]c3c2)n1 [GSK1034945]	0%	81%	7%	62%	4%	32%	29%	22%	31%	1%
NC(=O)c1ccc(-c2cc3ncnc(SCC(=O)O)c3s2)cc1	0%	24%	7%	0%	0%	0%	1%	0%	2%	7%
CCNCC(Cc1ccccc1)NC(=O)c1cc(Br)c(-c2ccnc3[nH]ccc23)s1.Cl.Cl (stereo not drawn) [GSK1383280]	67%	21%	43%	22%	21%	18%	42%	0%	10%	1%
OCCn1cc(-c2cnc3nnn(Cc4ccc5ncccc5c4)c3n2)cn1	1%	0%	0%	2%	9%	0%	0%	0%	0%	0%
CC(C)c1nc(-c2cccc(NS(=O)(=O)c3ccccc3)c2)c(-c2ccnc(Nc3ccc4c(c3)CN(C)CC4)n2)s1 [GSK1649598]	33%	0%	4%	0%	73%	44%	10%	0%	15%	0%
Cc1ccn2nc(-c3ccc(F)cc3)c(-c3ccncc3)c2c1.Cl [GW457859]	0%	0%	44%	27%	0%	44%	0%	0%	0%	24%
COc1cc2nccc(Nc3ccc(Oc4ccccc4)cc3)c2cc1OC.Cl [GI261656]	0%	0%	0%	12%	2%	0%	0%	0%	0%	0%
Cn1ccc2ncnc(Oc3ccc(NC(=O)Nc4cc(C(C)(C)C)on4)c(Cl)c3)c21	0%	13%	0%	6%	0%	17%	16%	1%	0%	8%
O=C(Nc1ccc(Oc2ccc3nc(NC(=O)C4CC4)cn3n2)c(F)c1)c1cccn(-c2ccccc2)c1=O	50%	0%	0%	9%	0%	0%	0%	28%	0%	0%
COC(=O)c1cccc(NC(=O)NC2CCN(c3ccnc(NCc4ccc(F)cc4)n3)CC2)c1 [GSK1379860]	7%	0%	7%	0%	18%	0%	0%	9%	3%	0%
Cn1ccc2ncnc(Oc3ccc(NC(=O)Nc4cccc(C(F)(F)F)c4)c(F)c3)c21	37%	0%	0%	19%	0%	0%	6%	13%	0%	22%
C[C@@H](Oc1cc(-n2cnc3cc(-c4ccncc4)ccc32)sc1C(N)=O)c1ccccc1Cl [GSK479719]	46%	0%	9%	0%	11%	7%	42%	4%	30%	21%
COc1cc(Nc2nccc(N3CCC(NC(=O)c4cccc(C#N)c4)C3)n2)cc(OC)c1OC (stereo not drawn) [GSK1379751]	0%	0%	0%	34%	17%	0%	0%	0%	4%	0%
CCN1CCN(CCCC(=O)Nc2n[nH]c3nc(-c4ccc(O)cc4)c(Br)cc23)CC1 [SB-731579]	5%	98.5%	4%	0%	0%	0%	13%	0%	0%	30%
COc1cc2ncn(-c3cc(OCC4CCCCC4)c(C(N)=O)s3)c2cc1OC [GSK204559]	7%	0%	28%	0%	8%	0%	7%	30%	22%	8%
